A number with no mark means an inactive call. Where a call stands in place of a potency, no number is given. For some of these results: Potency and affinity values are given separately. The source made the active and inactive calls. Unless noted, no rule for the calls is given here.
Experiments:
[1] = antimalarial activity against Dd2 strain (AID 2302;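 active = growth inhibition above 50% at the single 2 µM test dose, taken to imply half-maximal potency below 2 µM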); conditions: P. falciparum Dd2 in RBCs, LDH growth readout, 72 h; at 2 µM; active compounds read high
[2] = HepG2 cytotoxicity, primary screen, cytotoxicity control for P. falciparum antimalarial project, cell-based, ATP luminescence (AID 2303;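 active = inhibition above 50%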); conditions: HepG2 viability, 24-48 h, at 10 µM, active compounds read high
[3] = target: L-lactate dehydrogenase (Plasmodium falciparum (isolate CDC / Honduras)) (UniProt Q27743); test: PfLDH activity inhibition – cell lysate, 3D7 strain, counter-screen for P. falciparum growth inhibition project (AID 2304); conditions: P. falciparum 3D7 crude extract, LDH APAD/NBT absorbance; at 2 µM; active compounds read high
[4] = inhibition of 3D7 malaria parasite growth – strain 3D7 (AID 2306); conditions: P. falciparum 3D7 erythrocytic growth, LDH absorbance, 72 h; at 2 µM; active compounds read high
[5] = target: Calcium-dependent protein kinase 1 (Plasmodium falciparum (isolate 3D7)) (UniProt P62344); test: PfCDPK1 kinase inhibitors, biochemical, TCAMS library (AID 1159585; cut-off not given, nearly all actives have IC50 up to about 0.98 µM;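 also: inhibitors leave more ATP so luminescence rises with inhibition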); conditions: recombinant PfCDPK1, Kinase-Glo ATP depletion luminescence
[6] = target: Plasmodium falciparum protein kinase 6 (PK6, PF3D7_1337100) (UniProt Q8IDW1); test: PfPK6 kinase inhibitors, biochemical, TCAMS library (AID 1159586); conditions: recombinant PfPK6, Kinase-Glo ATP depletion luminescence
[7] = target: Protein kinase 7 (PK7), Plasmodium falciparum 3D7 (PF3D7_0213400) (UniProt Q7YTF7); test: inhibition of Plasmodium PK7 catalytic activity – biochemical, TCAMS antimalarial set, Kinase-Glo luminescence (AID 1159587); conditions: recombinant PfPK7, Kinase-Glo ATP depletion luminescence
[8] = target: Calcium-dependent protein kinase 4 (Plasmodium falciparum (isolate 3D7)) (UniProt Q8IBS5); test: PfCDPK4 kinase inhibitors, biochemical, TCAMS library (AID 1159588; cut-off not given, nearly all actives have IC50 up to about 0.91 µM); conditions: recombinant PfCDPK4, Kinase-Glo ATP depletion luminescence
Calcium-dependent protein kinase 4 (Plasmodium falciparum (isolate 3D7)), sequence (Q8IBS5 whole entry, looked up): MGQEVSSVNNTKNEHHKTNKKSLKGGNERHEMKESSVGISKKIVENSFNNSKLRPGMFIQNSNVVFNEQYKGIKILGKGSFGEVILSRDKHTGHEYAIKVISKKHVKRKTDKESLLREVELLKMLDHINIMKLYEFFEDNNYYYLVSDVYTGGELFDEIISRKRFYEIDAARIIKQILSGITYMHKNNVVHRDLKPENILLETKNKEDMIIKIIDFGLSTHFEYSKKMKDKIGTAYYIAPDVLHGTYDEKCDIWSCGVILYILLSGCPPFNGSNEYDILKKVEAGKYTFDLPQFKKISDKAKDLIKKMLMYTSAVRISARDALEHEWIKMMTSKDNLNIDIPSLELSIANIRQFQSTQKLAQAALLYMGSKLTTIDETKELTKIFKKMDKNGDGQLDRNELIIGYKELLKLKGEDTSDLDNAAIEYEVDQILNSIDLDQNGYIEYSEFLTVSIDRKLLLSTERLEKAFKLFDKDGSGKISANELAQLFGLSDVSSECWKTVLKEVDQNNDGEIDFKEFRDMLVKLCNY

Plasmodium falciparum protein kinase 6 (PK6, PF3D7_1337100), sequence (Q8IDW1 1-305): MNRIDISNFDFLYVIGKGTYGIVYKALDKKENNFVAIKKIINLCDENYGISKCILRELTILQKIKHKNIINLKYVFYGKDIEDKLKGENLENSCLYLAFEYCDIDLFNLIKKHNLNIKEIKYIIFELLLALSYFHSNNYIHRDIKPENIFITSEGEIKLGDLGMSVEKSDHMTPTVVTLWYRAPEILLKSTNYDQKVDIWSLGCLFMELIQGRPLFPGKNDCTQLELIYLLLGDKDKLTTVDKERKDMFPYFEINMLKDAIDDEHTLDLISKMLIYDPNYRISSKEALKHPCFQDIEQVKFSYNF
Calcium-dependent protein kinase 1 (Plasmodium falciparum (isolate 3D7)), sequence (P62344 whole entry, looked up): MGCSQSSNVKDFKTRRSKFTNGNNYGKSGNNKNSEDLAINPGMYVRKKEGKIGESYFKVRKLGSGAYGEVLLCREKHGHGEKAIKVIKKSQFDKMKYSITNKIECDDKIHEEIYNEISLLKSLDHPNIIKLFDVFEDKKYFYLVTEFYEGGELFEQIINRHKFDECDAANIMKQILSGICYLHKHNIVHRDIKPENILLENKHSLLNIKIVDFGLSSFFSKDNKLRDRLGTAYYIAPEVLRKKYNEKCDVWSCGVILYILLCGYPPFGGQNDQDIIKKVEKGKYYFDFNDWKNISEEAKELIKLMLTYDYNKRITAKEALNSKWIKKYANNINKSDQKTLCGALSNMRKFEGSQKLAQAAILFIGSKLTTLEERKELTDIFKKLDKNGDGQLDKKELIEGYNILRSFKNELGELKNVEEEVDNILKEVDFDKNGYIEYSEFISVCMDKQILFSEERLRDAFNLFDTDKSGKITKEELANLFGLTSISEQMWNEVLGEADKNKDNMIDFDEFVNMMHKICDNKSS
Protein kinase 7 (PK7), Plasmodium falciparum 3D7 (PF3D7_0213400), sequence (Q7YTF7 1-343): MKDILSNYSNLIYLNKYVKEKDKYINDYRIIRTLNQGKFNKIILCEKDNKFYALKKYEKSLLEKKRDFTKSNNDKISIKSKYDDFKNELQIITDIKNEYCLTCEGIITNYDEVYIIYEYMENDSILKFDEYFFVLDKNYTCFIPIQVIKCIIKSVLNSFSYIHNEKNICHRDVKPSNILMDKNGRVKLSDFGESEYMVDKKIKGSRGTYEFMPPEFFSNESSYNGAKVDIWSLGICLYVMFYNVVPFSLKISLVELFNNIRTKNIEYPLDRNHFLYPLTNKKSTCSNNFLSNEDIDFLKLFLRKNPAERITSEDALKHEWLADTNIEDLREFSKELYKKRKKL
L-lactate dehydrogenase (Plasmodium falciparum (isolate CDC / Honduras)), sequence (Q27743 whole entry, looked up): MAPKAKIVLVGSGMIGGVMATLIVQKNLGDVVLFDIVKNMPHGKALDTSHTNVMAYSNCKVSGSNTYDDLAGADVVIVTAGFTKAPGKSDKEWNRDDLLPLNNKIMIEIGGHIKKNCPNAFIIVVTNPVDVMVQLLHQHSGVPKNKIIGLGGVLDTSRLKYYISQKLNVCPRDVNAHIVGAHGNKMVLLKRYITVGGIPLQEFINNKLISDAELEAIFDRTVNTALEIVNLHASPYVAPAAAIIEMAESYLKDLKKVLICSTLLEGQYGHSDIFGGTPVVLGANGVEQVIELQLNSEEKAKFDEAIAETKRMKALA

Structure (SMILES)	growth inhibition [1]	inhibition [2]	inhibition [3] [%]	growth inhibition [4]	outcome [5]	outcome [6]	outcome [7]	outcome [8]
CC(C)=CC1C(C(=O)n2c(N)nc3ccccc32)C1(C)C (stereo not given)	3%	16%	-6	99% (active)	inactive	inactive	inactive	inactive
COc1ccc(Nc2nccc(N3CCC(NC(=O)c4cccc(C#N)c4)C3)n2)cc1 (stereo not given)	93% (active)	6%	-3	92% (active)	inactive	inactive	inactive	inactive
COc1c(CCNCCCCNCCc2cc(Cl)c3ccccc3c2OC)cc(Cl)c2ccccc12	100% (active)	99% (active)	-7	99% (active)	inactive	inactive	inactive	inactive
O=C(Nc1cccc(CN2CCCN(Cc3ccc(O)cc3)CC2)c1)c1ccc2ccccc2n1	22%	13%	-1	90% (active)	inactive	inactive	inactive	inactive
OC1(C(F)(F)F)CC(c2ccccc2)=NN1c1nncc(-c2ccccc2)n1 (stereo not given)	3%	-3%	-5	99% (active)	inactive	inactive	inactive	inactive
CN1CCCN(Cc2ccc(-c3cccc(NC(=O)c4ccc(C#N)cc4)c3)cc2)CC1	26%	29%	-5	100% (active)	inactive	inactive	inactive	inactive
C[C@H](NC(=O)C1CCCC1)C(=O)Nc1ccc(-c2ccc(-c3nc4ccc(C(F)(F)F)cc4[nH]3)cc2)cc1	70% (active)	34%	-4	99% (active)	inactive	inactive	inactive	inactive
COc1cc(Nc2nccc(N3CCC(NS(=O)(=O)c4ccc(NC(C)=O)cc4)CC3)n2)cc(OC)c1OC	42%	-5%	-3	91% (active)	inactive	inactive	inactive	inactive
CN(CCCCNC(=O)/C=C/c1ccccc1)C1CC2(CCN(C(=O)OC(C)(C)C)CC2)c2ccccc21 (stereo not given)	51% (active)	11%	1	87% (active)	inactive	inactive	inactive	inactive
O=C(Nc1ccc(Cl)cc1)Nc1cccc(CCNCc2ccccc2)c1	12%	16%	6	101% (active)	inactive	inactive	inactive	inactive
CC(=O)c1ccc(N2C(=O)C3C(Cc4ccc(OC(C)(C)C)cc4)NC4(C(=O)N(Cc5ccc(C(C)(C)C)cc5)c5ccccc54)C3C2=O)cc1 (stereo not given)	81% (active)	13%	4	86% (active)	inactive	inactive	inactive	inactive
CN(C)Cc1ccc(-c2cc3c(-c4ccc(CN(C)C)cc4)ccnc3[nH]2)cc1	96% (active)	86% (active)	0	100% (active)	inactive	inactive	inactive	inactive
CC(C)C[C@H](NC(=O)c1cc2cc(OCCN3CCNCC3)ccc2o1)C(=O)NC1CC[C@@H](C)N(C(=O)Nc2ccc(Cl)cc2)CC1=O (stereo not given in full)	92% (active)	-3%	6	90% (active)	inactive	inactive	inactive	inactive
COc1cc(C(=O)N2CCOC(CCN3CCC(Cc4ccc(F)cc4)CC3)(c3ccc(Cl)c(Cl)c3)C2)cc(OC)c1OC (stereo not given)	58% (active)	44%	-5	88% (active)	inactive	inactive	inactive	inactive
COc1ccccc1-c1cccc(CNC2CCN(CC3Cn4c(=O)ccc5ccc(F)c3c54)CC2)c1 (stereo not given)	-1%	30%	3	91% (active)	inactive	inactive	inactive	inactive
CCN(CC)CCN1C(=O)c2oc3ccc(Cl)cc3c(=O)c2C1c1ccc(SC)cc1 (stereo not given)	6%	-5%	-6	98% (active)	inactive	inactive	inactive	inactive
O=C(N[C@H]1CCN(CCc2ccc(O[C@H]3CCNC3)c(F)c2)C1)c1ccc(Cl)c(Cl)c1	23%	39%	2	95% (active)	inactive	inactive	inactive	inactive
COc1ccccc1C1CCN(C2CCC(NC(=O)/C=C/c3cc(F)cc(C(F)(F)F)c3)CC2)CC1 (stereo not given)	57% (active)	92% (active)	-1	98% (active)	inactive	inactive	inactive	inactive
Cc1cccc2[nH]c(-c3cccc(-c4cccc(NC(=O)Nc5cccc(C#N)c5)c4)c3)nc12	99% (active)	22%	6	101% (active)	inactive	inactive	inactive	inactive
CCN(CC)CCN(Cc1ccc(-c2ccc(C(F)(F)F)cc2)cc1)C(=O)Cn1nc(-c2ccc(C(F)(F)F)cc2)ccc1=O	83% (active)	44%	-2	100% (active)	inactive	inactive	inactive	inactive
